In the library only some 14% were active in any assay of this set; here they are far more common.
Pf growth 96h – inhibits malaria parasite growth, 96 h; Potency, µM (doses to about 28.7 µM), inactives show at the highest dose activity change, negative = inhibition, actives largely listed as inhibitors; hit rate 6.9% among 320,000; AID 504834; P. falciparum luciferase reporter growth, 96 h; further: potency means the concentration at half of the fitted maximal effect
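P. falciparum expressing integrated firefly luciferase, in erythrocytes at 2% hematocrit, 0.05% parasitemia, incubated with compounds 96 h at 37 C, 5% CO2. Growth inhibition read as loss of luminescence; two-generation exposure targets delayed-death apicoplast inhibitors.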
Giardia FBPA inh – blocks Giardia fructose-bisphosphate aldolase activity; Potency, µM (top dose mostly 59.6 µM), for inactives: top-dose activity, negative = inhibition, actives largely listed as inhibitors; AID 2451; hit rate 0.71% among 290,000; purified Giardia FBPA; further: potency means the concentration at half of the fitted maximal effect; nearly all actives have a fitted effect of over 55% in size
Target sequence (A8B2U2 whole entry, looked up): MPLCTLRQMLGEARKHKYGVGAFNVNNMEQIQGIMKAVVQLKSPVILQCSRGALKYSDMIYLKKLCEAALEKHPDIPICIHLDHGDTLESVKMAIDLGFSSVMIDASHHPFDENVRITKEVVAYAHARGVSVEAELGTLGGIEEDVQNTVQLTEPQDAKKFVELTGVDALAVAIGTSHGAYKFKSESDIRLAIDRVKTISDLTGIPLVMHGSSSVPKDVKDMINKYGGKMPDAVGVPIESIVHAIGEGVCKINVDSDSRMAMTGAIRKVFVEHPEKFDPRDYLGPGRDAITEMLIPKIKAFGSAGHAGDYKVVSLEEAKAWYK
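Giardia FBPA (40 nM reagent) was preincubated 10 min at RT with compound (up to 57.5 uM final), then substrate plus GAPDH/TPI/NAD/arsenate coupling system with diaphorase/resazurin was added; resorufin fluorescence (525/598 nm) was read after 20 min.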
Pf growth 48h – P. falciparum growth inhibition at 48 hours (one generation) | Potency, µM (highest dose often 28.7 µM), for the others: top-dose activity change, negative = inhibition, actives largely listed as inhibitors | AID 504832 | hit rate 5.9% among 310,000 | P. falciparum luciferase growth in erythrocytes, 48 h; further: potency means the concentration at half of the fitted maximal effect
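Here the parasites carry a stable luciferase gene and grow inside erythrocytes in Albumax-based RPMI medium with compound for one erythrocytic cycle. Activity is scored as loss of luminescent signal.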
HCMV antiviral – blocks human cytomegalovirus replication; HFF cells, HCMV-luciferase reporter, 72 h; active compounds read low; activity change, negative = inhibition, % at 57.5 µM; hit rate 4.5% among 410,000; AID 1259415; in the data active means activity change below about -60%; inconclusive means no clear call, values can overlap the other calls; inactive means above about -39%
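Compounds were evaluated in HFFs infected with an HCMV luciferase reporter virus (MOI 1 PFU/cell). Luciferase in lysates collected 72 h post infection served as the replication measure.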
Sm TGR block – inhibitors of Schistosoma mansoni thioredoxin glutathione reductase. hit rate 3% among 360,000. Potency, µM (titrated, usually from 114 µM), for the others: at the highest dose activity change, negative = inhibition, actives largely listed as inhibitors. purified TGR, DTNB reduction, TNB absorbance 405 nm; further: potency means the concentration at half of the fitted maximal effect; nearly all actives have a fitted effect of over 60% in size
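Kinetic colorimetric format: TGR-catalysed, NADPH-driven DTNB reduction monitored via TNB absorbance. Enzyme dispensed at 20 nM; compound exposure 15 min at room temperature before reaction start.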
The depositor's hits bear a star; ? = inconclusive; nt = not tested or not shown; ! = not confirmed by another sample; [ ] = another dose, or the depositor's remark. Unless noted, the call rests on the fitted dose curve; in most records, active means well fitted curve in the direction sought with a large enough effect; inconclusive means small, poorly fitted or top-dose-only effect, or another doubt; inactive means no such curve, though single readings can be large; an effect the other way counts as inactive or inconclusive. On the % scale 0 is the no-effect control and ±100 the full control effect.

SMILES	Pf growth 96h	Giardia FBPA inh	Pf growth 48h	HCMV antiviral	Sm TGR block
C/C(=N\NC(=O)c1ccco1)c1ccc(NC(=O)C(F)(F)F)cc1	30%	-3%	48%	66	-2%
O=C(CCl)N(c1ccccc1)c1c[nH]c2ccccc12	1.2µM*	-1%	1.7µM*	-103*	3.2µM*
CNC(=O)Oc1ccc2c(c1)[C@]1(C)CCN(C)C1N2C (some centres undefined)	15µM*	nt	13µM*	7	-3%
C#CCOCCOCCOCCNc1nc(N2CCN(C(=O)Cn3cc(CCCCN)nn3)CC2)nc(N2CCN(C(=O)[C@H]([C@@H](C)CC)n3cc(CCCN=C(N)N)nn3)CC2)n1	?	nt	0.74µM*	-31	-29%
CCOC(=O)/C=C/[C@@H](CCCCOCc1ccccc1)NC(=O)C(F)(F)F	nt	nt	nt	-7	nt
CSc1ncc(Cl)c(C(=O)Nc2nc3ccc(F)cc3s2)n1	nt	nt	nt	27	9%
CC(C)(C)NC(=O)NC12CC3CC(CC(C3)C1)C2	15%	3%	9%	8	1%
Cc1ccc(C(=O)NCc2ccco2)c(C)c1	12µM*	9%	32%	119	?
C#CCOCCOCCOCCNc1nc(N2CCN(C(=O)Cn3cc(CC(C)O)nn3)CC2)nc(N2CCN(C(=O)[C@H](C)n3cc(CCCN=C(N)N)nn3)CC2)n1 (some centres undefined)	12µM*	14%	-2%	nt	-27%
COc1ccc(C2CC2/C(=N/OC(=O)c2cccs2)c2ccccc2)cc1 (centres undefined)	nt	-1%	-28%	-5	-5%
O=C(CCl)NC(=O)NC12CC3CC(CC(C3)C1)C2	?	-13%	0%	-99*	8.9µM*
O=C(Nc1ccc([N+](=O)[O-])cc1)Nc1ccc([N+](=O)[O-])cc1	2.4µM*	nt	2.7µM*	nt	nt
COc1ccc(-c2cc(-c3nnc(COC(=O)CC4CC5CCC4C5)o3)c3ccccc3n2)cc1OC (centres undefined)	0%	-9%	9.3µM*	-24	-9%
O=C(CCN1CCN(Cc2ccccc2)CC1)NNC(=O)Nc1cccc(C(F)(F)F)c1	46%	0%	-28%	-20	?
O=C(Nc1cccc(F)c1)N1CCC2(CCNCC2)CC1	nt	6%	nt	nt	nt
Clc1ccc2c(N3CCNCC3)ccnc2c1	nt	-6%	?	-109*	-14%
Cc1oc(-c2ccccc2F)nc1CS(=O)(=O)CC(=O)NC1CCCC1	6%	0%	3%	26	40µM*
Cc1noc(C)c1NC(=O)N(C)C[C@H]1Oc2ccc(NC(=O)Cn3cnnn3)cc2C(=O)N([C@H](C)CO)C[C@@H]1C	nt	nt	nt	-15	nt
CC(=O)N1CCOc2ccc(S(=O)(=O)NCC3CCC(C(=O)Nc4ncccc4C)CC3)cc21 (centres undefined)	?	nt	-3%	-28	2%
CCC1CN(C(=O)N2CCC(C(=O)NCc3ccc(C)o3)CC2)c2cc(C)ccc2O1 (centres undefined)	14%	nt	?	5	?
CCC1CN(C(=O)NCc2ccc(C)cc2)c2cc(C)ccc2O1 (centres undefined)	?	12%	?	-75*!	-16%
O=C(Nc1ccc(Oc2ccc(NC(=O)Nc3ccc([N+](=O)[O-])cc3)cc2)cc1)Nc1ccc([N+](=O)[O-])cc1	?	-5%	?	-95*	14%
Clc1ccc2c(N3CCCC3)ccnc2c1	nt	2%	3.7µM*	?	-16%
CCCNC(=O)C1(C)CCCN(Cc2ccc(-c3ccccc3)cc2)C1 (centres undefined)	nt	nt	nt	64	nt
CC(C)NC[C@H](O)COc1cccc2ccccc12	nt	0%	nt	34	nt
SMILES	Pf growth 96h	Giardia FBPA inh	Pf growth 48h	HCMV antiviral	Sm TGR block
COc1ccccc1-c1cc(NCc2cnc(C)cn2)ncn1	nt	-26%	nt	nt	nt
CCC1(CC)NC(=O)N(CC(=O)OCC(=O)Nc2ncc(Cl)cc2Cl)C1=O	10%	nt	6%	18	-18%
CC(C)[C@@H](CC(=O)N[C@@H]1CCNC[C@H]1C(=O)N[C@H](CC(=O)N[C@@H](CCC(=O)O)CC(=O)O)Cc1ccccc1)NC(=O)C[C@H](Cc1c[nH]c2ccccc12)NC(=O)[C@@H]1CNCC[C@H]1N	nt	8%	nt	nt	nt
CC1CCc2nc(N)c(C#N)c(-c3cccnc3)c2C1 (centres undefined)	5%	-2%	-24%	-66*	-12%
O=C(Nc1nc2ccc(F)cc2s1)c1nc(S(=O)(=O)Cc2ccccc2)ncc1Cl	nt	nt	nt	-107*	?
CN(C)CCC=C1c2ccccc2C=Cc2ccccc21	?	-2%	12µM*	14	25µM*
CC(C)CN(C)c1nc(N)c(C(=O)N=C(N)N)nc1Cl	nt	-6%	nt	nt	nt
O=C1/C(=C/c2ccccc2)Nc2ccccc21	3.7µM*	-11%	?	7	-9%
O=C(CSc1nnc(-c2ccco2)n1Cc1ccccc1)c1ccccc1	?	0%	14%	21	45µM*
C#CCOCCOCCOCCNc1nc(N2CCN(C(=O)Cn3cc(CCCCN)nn3)CC2)nc(N2CCN(C(=O)[C@H](C)n3cc(CCCN=C(N)N)nn3)CC2)n1	0.12µM*	19%	-8%	nt	-16%
CC1[C@H]2Cc3ccc(O)cc3[C@]1(C)CCN2C (some centres undefined)	nt	nt	nt	17	nt
COc1ccc(/C=N/c2nc3ccccc3n2C)cc1OC	24%	-3%	1%	-10	0%
COc1ccc(CCn2cnn3c(=O)c4ccccc4nc3c2=O)cc1OC	nt	nt	nt	-3	nt
c1ccc(Cn2c(SCc3cn4cccnc4n3)nnc2-c2ccco2)cc1	12µM*	3%	27%	-11	-13%
C[N+]1(C)C2CCC1CC(OC(=O)c1c[nH]c3ccccc13)C2 (centres undefined)	6µM*	1%	?	65	-19%

Assay outcomes as filed in PubChem.
